Sampled rows, rich in hits. Any-hit rate of the full collection: about 12%.
AMA1-RON2 inh = qHTS for Inhibitors of AMA1-RON; Towards Development of Antimalarial Drug Lead: Primary Screen | actives 0.2% (n = 360,000) | AID 720542, 2013 | Potency, µM (top dose mostly 58.2 µM), usual class: inhibitors | AlphaScreen AMA1-biotinylated RON2 peptide binding; further: nearly all actives have a fitted effect of over 45% in size
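AMA1 (3D7) with his tag at 25 nM final met compounds first, then biotinylated RON2 peptide at 25 nM; detection used donor plus acceptor beads, 10 µg/mL apiece, read by AlphaScreen after 30 min at room temperature.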
HCV inh = qHTS Assay for Inhibitors of Hepatitis C Virus (HCV); Huh7.5.1 HCVcc-Cre infection, luciferase reporter, 44 h; Potency, µM (titrated, usually from 41.8 µM), actives largely listed as inhibitors; actives 3.4% (n = 340,000)
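Infectious HCVcc-Cre (~0.5 moi) was added to cells just after compound, with cells seeded 4 h earlier at 1,000 per well. Luciferase activity after 44 h culture reported infection; substrate was incubated 15 min at room temperature before reading.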
Pf growth 96h = Primary qHTS for delayed death inhibitors of the malarial parasite plastid, 96 hour incubation. Potency, µM (top dose mostly 28.7 µM), usual class: inhibitors. P. falciparum luciferase reporter growth, 96 h. actives 6.9% (n = 320,000)
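Parasite growth measured via integrated firefly luciferase reporter in P. falciparum. Infected erythrocytes at 2% hematocrit, 0.05% parasitemia final were treated 96 hours at 37 C under 5% CO2, and luminescence was read.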
SARS PLP yeast = qHTS of Yeast-based Assay for SARS-CoV PLP | S. cerevisiae expressing SARS-CoV PLpro, growth rescue | Potency, µM (doses to about 32.9 µM), hits mostly activators | actives 0.19% (n = 330,000) | AID 485353, 2010; calls by dose curve; further: nearly all actives have a fitted effect of over 55% in size
Pf growth 48h = Primary qHTS for delayed death inhibitors of the malarial parasite plastid, 48 hour incubation | P. falciparum luciferase growth in erythrocytes, 48 h | actives 5.9% (n = 310,000) | AID 504832, 2011 | Potency, µM (doses to about 28.7 µM), hits mostly inhibitors
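Luminescence readout; reporter = integrated firefly luciferase in P. falciparum. RBC culture at 2% hematocrit, 0.1% parasitemia final, 37 C/5% CO2; decreased signal taken as growth inhibition.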
NS1 function inh = qHTS Assay for Inhibitors of Influenza NS1 Protein Function | Potency, µM (series often up to 46.1 µM) | actives 0.4% (n = 270,000) | AID 2326, 2010; calls by dose curve; further: actives are rising curves; nearly all actives have a fitted effect of over 50% in size
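In this qHTS, NS1 from influenza A is expressed in budding yeast, where it slows growth. Cells are switched from glucose to 2% galactose medium (pH 6.0, -URA), treated with compound, and growth recovery is read at OD600.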
Large screens that a line does not name were inactive; ! = not active in a repeat. Unless noted, the call rests on the fitted dose curve; in most records, active means well fitted curve in the direction sought with a large enough effect; inconclusive means small, poorly fitted or top-dose-only effect, or another doubt; inactive means no such curve, though single readings can be large; an effect the other way counts as inactive or inconclusive.

CC(C)(C)NC(=O)C(c1ccc(O)cc1)N(Cc1ccccc1)C(=O)CCC(=O)Nc1nccs1 (stereo not given)	none
CCOC(=O)N1CCC(NC(=O)CSc2cc(=O)n(C)c3ccccc23)CC1	Pf growth 96h 13µM
CCOc1ccc(N2C(=O)NC(=O)/C(=C\c3ccc(N4CCCCC4)o3)C2=O)cc1	Pf growth 96h 13.1µM, Pf growth 48h inconclusive
COc1nnc(-c2ccc(C(=O)N3C[C@@H]4C[C@H](C3)c3cccc(=O)n3C4)cc2)c2ccccc12	Pf growth 96h 2.62µM, Pf growth 48h inconclusive
Cc1nn2c3ccccc3nc2c2ccccc12	HCV inh 13µM (no result: Pf growth 48h)
Cc1cc(C(=O)NC2CCCc3c2cnn3-c2ccc(C(C)(C)C)cc2)n[nH]1 (stereo not given)	HCV inh 11µM
CCCCNC(=O)COC(=O)CCC(=O)c1ccc(Cl)cc1	none (no result: NS1 function inh)
COCC(C)NC(=O)CSc1nc2ccccc2n1CCc1ccccc1 (stereo not given)	Pf growth 96h 10.4µM
COc1ccccc1NC(=O)NC1CCCc2ccccc21 (stereo not given)	Pf growth 96h inconclusive, Pf growth 48h inconclusive
Cc1sc(N/N=C/c2cccnc2)nc1-c1ccccc1	HCV inh inconclusive, Pf growth 96h inconclusive, Pf growth 48h 9.28µM
COc1ccc(Cc2nnc(NC(=O)CS(=O)(=O)c3ccccc3)s2)cc1OC	none
CC1CCN(CCOCCOc2ccccc2-c2ccccc2)CC1	AMA1-RON2 inh inconclusive, HCV inh inconclusive, Pf growth 48h inconclusive
C=C1C(=O)OC2CC(C)C3C=CC(=O)C3(C)C(O)C12 (stereo not given)	HCV inh 2.5µM (no result: Pf growth 96h, SARS PLP yeast, Pf growth 48h, NS1 function inh)
COc1ccc(C2=Nc3ccc(C)cc3C(c3ccccc3)N2CC(=O)NN)cc1 (stereo not given)	Pf growth 96h 1.9µM
COc1cc([N+](=O)[O-])cc(/C=N/NC(=O)CC#N)c1O	Pf growth 96h inconclusive, SARS PLP yeast 7.08µM (no result: AMA1-RON2 inh, HCV inh, NS1 function inh)
Cc1oc(-c2ccc(Cl)cc2)nc1CN1CCCC(C(=O)NCCCN2CCCC2=O)C1 (stereo not given)	HCV inh inconclusive, Pf growth 96h inconclusive (no result: Pf growth 48h)
CCOc1ccccc1CN1CCN(Cc2csc(C(C)=O)c2)CC1CCO (stereo not given)	none
CC(=O)c1cccc(NC(=O)c2nc(-c3ccccc3)oc2C)c1	HCV inh 15.8µM (no result: NS1 function inh)
CN(C)C(=O)c1ccc(Oc2ccc(C(=O)N(C)C)cc2)cc1	Pf growth 96h 1.85µM
COc1c(Cl)cc(Cl)cc1C(=O)Nc1ccc(NC(=O)c2cccs2)cc1	HCV inh inconclusive, Pf growth 96h 13µM, Pf growth 48h 9.3µM
COc1ccc2c(c1)CC/C(=C\Nc1ccc3c(c1)OCO3)C2=O	HCV inh 7.08µM (no result: Pf growth 96h)
CC(C)N(C(=O)[C@H]1CC(CC(=O)NCC23CC4CC(CC(C4)C2)C3)C(=O)N2CCc3c([nH]c4ccccc34)[C@]12C)C(C)C (stereo not given in full)	HCV inh 3.2µM (no result: Pf growth 96h, Pf growth 48h, NS1 function inh)
CCCC(=O)NC(c1ccc(Cl)cc1Cl)c1ccc2cccnc2c1O (stereo not given)	HCV inh inconclusive, SARS PLP yeast inconclusive, Pf growth 48h inconclusive
Cn1c(=O)cc(SCC(=O)NCC2COc3ccccc3O2)c2ccccc21 (stereo not given)	Pf growth 96h 2.9µM
CCC(C)NC(=O)C1CCCN(S(=O)(=O)c2ccc3c(c2)CC(C)N3C(=O)C2CC2)C1 (stereo not given)	Pf growth 96h inconclusive, Pf growth 48h inconclusive
O=C(c1ccco1)N1CCN(c2nc(C3CC3)nc3c2nnn3Cc2ccccc2Cl)CC1	HCV inh inconclusive, Pf growth 48h 6.6µM
COCCCN(C(=O)CCOc1ccc(C)cc1)c1c(N)n(Cc2ccccc2)c(=O)[nH]c1=O	none (no result: NS1 function inh)
O=C1c2ccccc2C(Nc2ccc(S(=O)(=O)N3CCCCC3)cc2)N1Cc1ccco1 (stereo not given)	Pf growth 96h inconclusive (no result: Pf growth 48h)
CCCCCc1nnc(NC(=O)NS(=O)(=O)c2ccc(C)cc2)s1	none
COc1ccc(-c2cc(C(=O)N3CCN(c4ccccc4)CC3)c3ccccc3n2)cc1OC	HCV inh inconclusive, Pf growth 48h inconclusive (no result: Pf growth 96h)
CCC(C)n1c(NC(=O)c2ccccc2)c(C#N)c2nc3ccccc3nc21 (stereo not given)	HCV inh inconclusive, Pf growth 96h 2.94µM, Pf growth 48h 3.7µM
CCc1c(C)sc2nc3c(C(=O)N4CCOCC4)cc(C(=O)c4cc(F)ccc4O)cn3c(=O)c12	HCV inh inconclusive, Pf growth 96h 2.08µM, Pf growth 48h inconclusive (no result: NS1 function inh)
Cc1nc(N2CCN(C(=O)c3ccco3)CC2)c2c3c(sc2n1)CC(C)CC3 (stereo not given)	HCV inh 13µM, Pf growth 48h inconclusive
Cc1ccc2c(c1)-c1c(cnn1CC(=O)O)CO2	Pf growth 96h inconclusive
O=C(NCc1cccnc1)c1csc([C@@H]2O[C@H](CO)[C@H](O)[C@H](O)[C@H]2O)n1	none (no result: HCV inh, Pf growth 96h, SARS PLP yeast, Pf growth 48h, NS1 function inh)
CN1CCc2ccccc2Cc2[nH]c3ccccc3c2CC1	Pf growth 96h 6.6µM, Pf growth 48h 8.3µM (no result: SARS PLP yeast)
Cc1cccc(S(=O)(=O)c2c(N)n(Cc3ccco3)c3nc4ccccc4nc23)c1	Pf growth 48h 8.28µM
CC(=O)N(Cc1ccccc1)C1CC(=O)N(Cc2ccccc2)C1=O (stereo not given)	none (no result: Pf growth 96h, SARS PLP yeast, Pf growth 48h, NS1 function inh)
CC(=O)[C@@]1(O)CC[C@H]2[C@@H]3CCC4=CC(=O)CC[C@]4(C)[C@H]3CC[C@@]21C	Pf growth 96h inconclusive, Pf growth 48h inconclusive
CC(C)NCC(O)COc1ccc(CCOCC2CC2)cc1 (stereo not given)	Pf growth 96h 3.38µM!, Pf growth 48h 13.5µM!
CCCSc1ccc([C@@H]2[C@@H]3C(=O)N(C)C(=O)[C@@H]3[C@]3(C(=O)OC)CCCN23)cc1OC	HCV inh inconclusive, Pf growth 96h 8.28µM, Pf growth 48h 11.7µM (no result: NS1 function inh)
CCOC(=O)c1c(CN(C)C)n(-c2ccccc2)c2cc(Br)c(OC)cc12	AMA1-RON2 inh inconclusive, HCV inh 7.9µM, Pf growth 48h inconclusive
Cc1ncsc1CCOC(=O)c1cccc([N+](=O)[O-])c1	Pf growth 96h inconclusive
COc1ccccc1CN1C[C@@H]2C[C@@H](c3cccc(C)n3)N3CCC[C@@]23C1=O	Pf growth 48h inconclusive
CCOc1ccccc1C(=O)Oc1ccc2ccc(=O)oc2c1	Pf growth 96h inconclusive
CCN(CC)CCCNC(=O)c1cc(Cl)c(NC(=O)C2=C(C)OCCS2)cc1OC	HCV inh 11.2µM, Pf growth 96h inconclusive, Pf growth 48h inconclusive
CC(=O)Nc1ccc2nc(C3CC3)n(Cc3ccc(Cl)cc3)c(=O)c2c1	HCV inh inconclusive (no result: NS1 function inh)
Cc1cccc(C(=O)NC(Oc2ccccc2)C(Cl)(Cl)Cl)c1 (stereo not given)	Pf growth 96h 7.38µM, Pf growth 48h inconclusive, NS1 function inh inconclusive
Cn1ccs/c1=N\C(=O)Nc1cccc(C(F)(F)F)c1	none

Screening data: PubChem BioAssay, National Center for Advancing Translational Sciences (NCATS)
